Potency and affinity values are given separately.
System: Cryptococcus neoformans
Details: Concentration 32 ug.mL-1; ASSAY_TEST Inhibition of Fungal Growth; detection method Resazurin; Absorption (OD600-OD570); plate type 384well; NBS; CORNING #3640

| SMILES | Inhibition [%] |
| --- | --- |
| CCc1nnc2c(=O)n(CC(=O)Nc3cccc(C#N)c3)c3ccccc3n12 | -28.04 |
| COc1ccc(NC(=O)Cn2nc3c4cc(-c5ccc(C)c(C)c5)nn4ccn3c2=O)cc1 | -31.22 |
| Cc1nnc2c(=S)[nH]c3ccccc3n12 | -43.69 |
| COc1cccc(-n2ccn3c(SCC(=O)c4ccc(OC)c(OC)c4)nnc3c2=O)c1 | -8.41 |
| COc1ccc(OC)c(NC(=O)Cn2nc3c4cc(-c5ccc(F)cc5)nn4ccn3c2=O)c1 | -6.46 |
| CCc1ccc(NC(=O)Cn2nc3cc(C)nc(Nc4ccc(F)c(C)c4)n3c2=O)cc1 | -9.39 |
| CC(C)c1nnc2c(=O)n(CC(=O)Nc3ccc4c(c3)OCO4)c3ccccc3n12 | -25.4 |
| CC(C)c1nnc2c(=O)n(CC(=O)Nc3cc(Cl)ccc3Cl)c3ccccc3n12 | -8.45 |
| CCOC(=O)c1cccc(NC(=O)Cn2nc3c(Oc4cccc(C)c4C)nccn3c2=O)c1 | -1.74 |
| COc1ccccc1N1CCN(C(=O)Cn2nc3c(Sc4cccc(C)c4)nccn3c2=O)CC1 | -34.84 |
| CCCCN(C)c1ccc2nnc(CCc3nc(-c4cc(OC)cc(OC)c4)no3)n2n1 | -5.17 |
| COc1ccc(CNC(=O)Cn2nc3c4cc(-c5ccc(C)c(C)c5)nn4ccn3c2=O)cc1 | -12.47 |
| O=S(=O)(c1ccc2nncn2c1)N(Cc1cc(F)cc(F)c1)c1ccccc1 | -9.11 |
| Cc1ccc(-c2cc3c4nn(CC(=O)Nc5ccc(F)cc5Cl)c(=O)n4ccn3n2)cc1 | -28.25 |
| Cc1cc(C)c(NC(=O)CSc2nnc3ccc(C(=O)Nc4cccc(F)c4)cn23)c(C)c1 | -5.55 |
| CCOC(=O)N1CCN(C(=O)CCc2nnc3c4cc(-c5ccccc5)nn4ccn23)CC1 | -14.62 |
| COc1ccc(NC(=O)Cn2c(=O)c3nnc(C)n3c3ccccc32)cc1Cl | -20.99 |
| CCc1ccccc1NC(=O)Cn1c(=O)c2nnc(C(C)C)n2c2ccccc21 | -16.86 |
| Cc1cccc(C)c1NC(=O)Cn1nc2c3cc(-c4ccc(Cl)cc4)nn3ccn2c1=O | -16.41 |
| COC(=O)c1ccc(NC(=O)Cn2nc3c4cc(-c5ccc(F)cc5)nn4ccn3c2=O)cc1 | -12.29 |

| SMILES | Inhibition [%] |
| --- | --- |
| COc1ccc(-c2nc(CSc3nc4ccccc4n4c(C(C)C)nnc34)c(C)o2)cc1 | -16.11 |
| CCc1nnc2c(SCC(=O)Nc3cc(Cl)ccc3C)nc3ccccc3n12 | -9.04 |
| O=C(Cn1nc2c(N3CCOCC3)nc3ccccc3n2c1=O)NCc1ccccc1Cl | -3.24 |
| CCc1nnc2c(S(=O)(=O)N(Cc3ccccc3C)c3ccc(C(C)C)cc3)cccn12 | -8.38 |
| Cc1ccc(-c2cc3c4nn(CC(=O)Nc5ccccc5C)c(=O)n4ccn3n2)cc1C | -10.57 |
| CC(C)c1nnc2c(=O)n(CC(=O)Nc3ccc(C#N)cc3)c3ccccc3n12 | -24.39 |
| CC(C)CCn1c(=O)c2ccc(C(=O)NC3CCCCC3)cc2n2c(=O)n(CC#N)nc12 | -17.66 |
| Cc1cc2nn(CC(=O)Nc3ccc(F)cc3Cl)c(=O)n2c(Nc2ccc(F)cc2)n1 | -3.99 |
| Cc1ccc(CNC(=O)Cn2nc3c(N4CCN(c5ccccc5C)CC4)nccn3c2=O)cc1 | -8.71 |
| CC(=O)c1ccc(NC(=O)Cn2nc3ccc(Sc4ccccc4)nn3c2=O)cc1 | -7.51 |
| COc1cccc(CNC(=O)CSc2nnc3ccc(C(=O)Nc4cccc(F)c4)cn23)c1 | -5.04 |
| COc1ccccc1-n1ccn2c(=O)n(Cc3ccc(F)cc3Cl)nc2c1=O | -6.11 |
| Cc1ccc(NC(=O)Cn2nc3c4cc(-c5ccc(C)c(C)c5)nn4ccn3c2=O)cc1 | -14.13 |
| Cc1nnc2c(S(=O)(=O)N(Cc3ccccc3)c3ccc(C(C)C)cc3)cccn12 | -8.23 |
| CCc1nnc2c(=O)n(CC(=O)Nc3ccc(NC(C)=O)cc3)c3ccccc3n12 | -14.46 |
| O=c1c2sccc2n2c(=O)n(Cc3cccc(C(F)(F)F)c3)nc2n1Cc1cccs1 | -33.79 |
| CC(=O)c1ccc(NC(=O)Cn2nc3c4cc(-c5ccc(Cl)cc5)nn4ccn3c2=O)cc1 | -18.84 |
| COc1ccc(Cl)cc1NC(=O)CSc1nnc2c(=O)n(-c3ccccc3)ccn12 | -20.14 |
| CSc1cccc(NC(=O)Cn2nc3ccc(SC(C)(C)C)nn3c2=O)c1 | -15.09 |

From ChEMBL document CHEMBL4513146, “CO-ADD screening of Karazin Kharkiv National University (Ukraine) compounds”
